In PubChem BioAssay (EPA / NIEHS) one finds outcome and AC50 data, which are given here for six compounds.

For test [1], the target named is Bile acid receptor (Homo sapiens) (UniProt Q96RI1). The test is described as follows: ATG_FXR_TRANS: Attagene TRANS-FACTORIAL HepG2 Assay for Farnesoid X Receptor (FXR) (AID 2282979; active means hit-call score of the fitted dose curve at least 0.9, where 1 is the maximum;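 further: hits raise reporter mRNA above DMSO so AC50 marks FXR activation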). To be noted: HepG2 Attagene TRANS FXR-GAL4 reporter transcription. Summed up:
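HepG2 cells were transiently transfected with GAL4-UAS reporters driven by chimeric NR-Gal4 proteins and dosed for 24 h. Reporter mRNA was quantified by RT-PCR, fluorescent labelling, HpaI digestion and capillary electrophoresis, with gain of signal scored versus DMSO.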

Test [2] has as its target Oxysterols receptor LXR-alpha (Homo sapiens) (UniProt Q13133). The test is described as follows: ATG_LXRa_TRANS: Attagene TRANS-FACTORIAL HepG2 Assay for human Liver X Receptor alpha (LXRa) (AID 2282980; active means hit-call score of the fitted dose curve at least 0.9, where 1 is the maximum). As to conditions: HepG2 Attagene TRANS reporter, LXRa transactivation. The procedure, abridged: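 HepG2 cells transiently transfected with GAL4-UAS reporter units for chimeric NR-Gal4 proteins, exposed to chemicals for 24 h. Reporter mRNA quantified by RT-PCR and capillary electrophoresis; gain of signal fitted relative to DMSO.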

The target of test [3] is Hepatocyte nuclear factor 4-alpha (Homo sapiens) (UniProt P41235). Description: ATG_HNF4a_TRANS: Attagene TRANS-FACTORIAL HepG2 Assay for human Hepatocyte Nuclear Factor 4 alpha (HNF4a) (AID 2282982; active means hit-call score of the fitted dose curve at least 0.9, where 1 is the maximum). As to conditions: HepG2 HNF4a transactivation reporter, mRNA readout. The procedure, abridged:
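In this trans-factorial format, a chimeric HNF4a-GAL4 fusion drives a GAL4-UAS reporter in transfected HepG2 liver cells. After 24 h treatment, reporter mRNA induction is measured by RT-PCR with capillary electrophoresis, relative to DMSO.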

Test [4] can be described thus: ATG_M_06_TRANS: Attagene TRANS-FACTORIAL HepG2 Assay for M06 Transcription Factor (Internal Marker) (AID 2282983; active means hit-call score of the fitted dose curve at least 0.9, where 1 is the maximum). As to conditions: HepG2 Attagene TRANS M06 internal marker reporter. Summed up:
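mRNA levels of a reporter transcript, quantified as FAM fluorescence on capillary electrophoresis, served as readout. HepG2 cells expressing exogenous GAL4-chimera reporter constructs were exposed for 24 h. Gain of signal over DMSO was evaluated.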

Test [5] can be described thus: ATG_M_32_TRANS: Attagene TRANS-FACTORIAL HepG2 Assay for M32 Transcription Factor (Internal Marker) (AID 2282984; active means hit-call score of the fitted dose curve at least 0.9, where 1 is the maximum;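 further: transcript level of a background control reporter unit measured by RT-PCR and capillary electrophoresis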). As to conditions: HepG2 Attagene TRANS M32 internal marker reporter. The procedure, abridged:
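After 24 h dosing of transfected HepG2 cells, total RNA was reverse-transcribed, reporter sequences PCR-amplified, 6-FAM labelled by primer extension and HpaI-digested before capillary electrophoresis. Signal increase over DMSO was fitted.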

Test [6] concerns the target Transcriptional activator Myb (Homo sapiens) (UniProt P10242). The test is described as follows: ATG_Myb_CIS: Attagene CIS-FACTORIAL HepG2 Assay for human Myeloblastosis (Myb) Proto-Oncogene Transcription Factor (AID 2282986). As to conditions: HepG2 Attagene CIS-FACTORIAL Myb reporter transcription; actives raise or lower the signal. Summed up: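 In this HepG2 transient-transfection format, cis-regulated reporter mRNA is quantified 24 h post-dosing by RT-PCR with capillary electrophoresis, fitted bidirectionally to DMSO baseline.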

In test [7] the target is Nuclear respiratory factor 1 (Homo sapiens) (UniProt Q16656). The test is described as follows: ATG_NRF1_CIS: Attagene CIS-FACTORIAL HepG2 Assay for human Nuclear Respiratory Factor 1 (NRF1) Orphan Gene (AID 2282987). As to conditions: HepG2 NRF1 cis-element reporter, Attagene multiplex; actives raise or lower the signal. The procedure, abridged: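 Using DMSO as baseline, gain- or loss-of-signal was fitted for reporter mRNA levels in HepG2 cells transiently transfected with cis-regulated reporter units. Samples were taken 24 h after dosing and read by RT-PCR with capillary electrophoresis.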
Sequence of Nuclear respiratory factor 1 (Homo sapiens) (Q16656 whole entry, looked up): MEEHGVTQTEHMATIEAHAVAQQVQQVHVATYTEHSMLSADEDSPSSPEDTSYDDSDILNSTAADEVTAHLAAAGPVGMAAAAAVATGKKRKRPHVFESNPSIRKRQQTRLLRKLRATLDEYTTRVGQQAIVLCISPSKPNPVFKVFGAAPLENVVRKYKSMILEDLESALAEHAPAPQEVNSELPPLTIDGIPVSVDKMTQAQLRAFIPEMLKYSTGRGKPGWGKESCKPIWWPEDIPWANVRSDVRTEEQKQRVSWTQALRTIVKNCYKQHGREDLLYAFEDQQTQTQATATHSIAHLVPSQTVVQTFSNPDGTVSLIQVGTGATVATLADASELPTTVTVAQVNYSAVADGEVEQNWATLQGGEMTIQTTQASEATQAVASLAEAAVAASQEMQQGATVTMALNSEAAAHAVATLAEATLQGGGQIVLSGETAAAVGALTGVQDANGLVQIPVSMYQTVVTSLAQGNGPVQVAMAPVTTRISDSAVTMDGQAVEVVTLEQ

A short description of test [8]: ATG_NFI_CIS: Attagene CIS-FACTORIAL HepG2 Assay for human Nuclear Factor I (NFI) (AID 2282989). To be noted: HepG2 cis-regulatory reporter, NFI response element transcription; actives raise or lower the signal. Summed up: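 Cells: human liver HepG2, transiently transfected with promoter-regulated reporter transcription units. Exposure 24 h. Detection: fluorescent RT-PCR products separated by capillary electrophoresis, normalised to DMSO negative control.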

Test [9] deals with Myc proto-oncogene protein (Homo sapiens) (UniProt P01106). Description: ATG_Myc_CIS: Attagene CIS-FACTORIAL HepG2 Assay for human Myelocytomatosis (Myc) Proto-Oncogene Transcription Factor (AID 2282990). As to conditions: HepG2, Attagene cis-reporter transcription factor activity; actives raise or lower the signal. The procedure, abridged: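 DMSO-normalised, bidirectionally fitted reporter mRNA signal. HepG2 cells transfected with cis reporter constructs, treated 24 h; transcripts detected by RT-PCR, 6-FAM primer extension and CE.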
Sequence of Myc proto-oncogene protein (Homo sapiens) (P01106 whole entry, looked up): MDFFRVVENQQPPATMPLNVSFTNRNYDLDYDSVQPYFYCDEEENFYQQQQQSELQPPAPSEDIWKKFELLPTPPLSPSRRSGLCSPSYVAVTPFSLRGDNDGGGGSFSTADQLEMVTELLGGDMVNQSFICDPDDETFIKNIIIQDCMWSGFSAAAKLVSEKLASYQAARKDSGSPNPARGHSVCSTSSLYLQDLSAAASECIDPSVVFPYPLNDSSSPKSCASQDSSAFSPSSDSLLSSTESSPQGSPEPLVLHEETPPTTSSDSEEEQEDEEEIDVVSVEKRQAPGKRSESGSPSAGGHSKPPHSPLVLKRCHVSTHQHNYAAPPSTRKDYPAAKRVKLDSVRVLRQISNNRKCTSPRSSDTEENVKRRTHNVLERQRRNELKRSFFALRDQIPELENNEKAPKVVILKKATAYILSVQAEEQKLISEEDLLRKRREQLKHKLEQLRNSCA

The nature of test [10]: ATG_NF_kB_CIS: Attagene CIS-FACTORIAL HepG2 Assay for human Nuclear Factor Kappa B (NF-kB) (AID 2282991). To be noted: HepG2 Attagene cis-factorial NF-kB reporter mRNA; actives raise or lower the signal. Summed up:
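Endpoint from a 52-component multiplexed HepG2 reporter panel: cis-regulated transcription units transiently transfected, 24 h dosing, reporter mRNA quantified by RT-PCR and capillary electrophoresis, scored as increase or decrease against DMSO.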

Test [11] can be described thus: ATG_NRF2_ARE_CIS: Attagene CIS-FACTORIAL HepG2 Assay for human Nuclear Factor Erythroid 2 Related Factor 2 (NFR2) response to Antioxidant Response Elements (ARE) (AID 2282992). As to conditions: HepG2 Attagene ARE/NRF2 reporter, transcription factor activity; actives raise or lower the signal. The procedure, abridged:
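Endogenous transcription factor activity read out as reporter transcript levels (RT-PCR plus capillary electrophoresis, fluorescence) in transiently transfected HepG2 cells. Measured at 24 h after dosing; gain or loss of signal fitted versus DMSO.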

A short description of test [12]: ATG_Oct_MLP_CIS: Attagene CIS-FACTORIAL HepG2 Assay for human Octamer-Binding Transcription Factor (Oct) (AID 2282993). As to conditions: HepG2 Attagene cis-factorial Oct reporter, mRNA; actives raise or lower the signal. The procedure, abridged:
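HepG2, transient MRTU transfection, cis promoter elements; 24 h dosing; RT-PCR/CE fluorescence read-out of reporter mRNA; fit both directions vs DMSO.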

The target of test [13] is Cellular tumor antigen p53 (Homo sapiens) (UniProt P04637). Description: ATG_p53_CIS: Attagene CIS-FACTORIAL HepG2 Assay for human p53 Transcription Factor (AID 2282994). As to conditions: HepG2 p53 cis-element reporter, Attagene mRNA; actives raise or lower the signal. Summed up: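 Endogenous p53 activity read in transiently transfected HepG2 from a cis-element-driven reporter transcript after 24 h exposure. RNA reverse-transcribed, PCR-amplified, fluorescently labelled and sized by capillary electrophoresis; gain or loss fitted against DMSO baseline.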
Sequence of Cellular tumor antigen p53 (Homo sapiens) (P04637 whole entry, looked up): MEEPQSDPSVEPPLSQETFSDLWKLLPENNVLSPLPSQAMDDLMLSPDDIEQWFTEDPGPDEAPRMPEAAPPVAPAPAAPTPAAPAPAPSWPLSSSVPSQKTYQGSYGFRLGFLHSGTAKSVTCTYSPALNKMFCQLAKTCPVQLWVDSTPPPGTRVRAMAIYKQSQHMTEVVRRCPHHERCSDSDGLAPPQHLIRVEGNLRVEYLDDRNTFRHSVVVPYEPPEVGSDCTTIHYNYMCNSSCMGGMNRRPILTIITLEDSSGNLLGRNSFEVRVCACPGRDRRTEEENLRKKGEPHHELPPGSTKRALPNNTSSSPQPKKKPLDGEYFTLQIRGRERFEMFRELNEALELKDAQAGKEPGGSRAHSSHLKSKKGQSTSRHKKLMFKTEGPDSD

The nature of test [14]: BSK_3C_TissueFactor: BioMAP Diversity Plus: 3C Assay for Tissue Factor Biomarker Activity (AID 2282997). As to conditions: BioMAP 3C HUVEC, tissue factor biomarker readout; actives raise or lower the signal. The procedure, abridged:
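Tissue Factor measured by ELISA, 24 h after treatment of primary HUVEC in the BioMAP 3C setting.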

Test [15] can be described thus: BSK_3C_uPAR: BioMAP Diversity Plus: 3C Assay for Urokinase-type plasminogen activator receptor (uPAR) Biomarker Activity (AID 2282998). As to conditions: BioMAP 3C HUVEC, uPAR biomarker ELISA; actives raise or lower the signal. Summed up:
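A multiplexed primary-cell system built on human umbilical vein endothelium was used, with chemical present for 24 h before reading. Cell-surface uPAR was detected by ELISA; signal change in either direction counted against DMSO.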

A short description of test [16]: BSK_3C_VCAM1: BioMAP Diversity Plus: 3C Assay for Vascular cell adhesion molecule 1 (VCAM1) Biomarker Activity (AID 2282999). As to conditions: BioMAP 3C HUVEC, VCAM1 ELISA, cytokine-stimulated; actives raise or lower the signal. Summed up: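 Vascular primary endothelium (human umbilical vein) was exposed to chemicals and assayed 24 h later. VCAM-1 levels came from ELISA, with DMSO serving as baseline for bidirectional fitting.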
(In general: ELISA stands for enzyme-linked immunosorbent assay.)

Test [17] is described as follows: BSK_4H_Eotaxin3: BioMAP Diversity Plus: 4H Assay for Eotaxin 3 Biomarker Activity (AID 2283000).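 On outcome: CCL26 protein level quantified by ELISA in parallel with SRB cytotoxicity check.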 As to conditions: primary human endothelial cells (HUVEC); actives raise or lower the signal. The procedure, abridged:
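Eotaxin-3 (CCL26) levels were measured by ELISA in HUVEC primary cultures 24 h post-dosing. Gain or loss of signal was fitted in both directions, with DMSO serving as baseline and negative control.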

For test [18], the target named is Nuclear receptor subfamily 4 group A member 2 (Homo sapiens) (UniProt P43354). The test is described as follows: ATG_NURR1_TRANS: Attagene TRANS-FACTORIAL HepG2 Assay for human Nuclear Receptor Related Protein 1 (NURR1) (AID 2282985; active means hit-call score of the fitted dose curve at least 0.9, where 1 is the maximum). To be noted: HepG2 Attagene TRANS reporter, mRNA readout. The procedure, abridged: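 Chimeric NR-Gal4 fusion activity measured in HepG2 after 24 h treatment. Reporter transcripts detected by RT-PCR and capillary electrophoresis fluorescence; positive-direction curve fitting against DMSO.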
Sequence of Nuclear receptor subfamily 4 group A member 2 (Homo sapiens) (P43354 whole entry, looked up, the tested form may be a part): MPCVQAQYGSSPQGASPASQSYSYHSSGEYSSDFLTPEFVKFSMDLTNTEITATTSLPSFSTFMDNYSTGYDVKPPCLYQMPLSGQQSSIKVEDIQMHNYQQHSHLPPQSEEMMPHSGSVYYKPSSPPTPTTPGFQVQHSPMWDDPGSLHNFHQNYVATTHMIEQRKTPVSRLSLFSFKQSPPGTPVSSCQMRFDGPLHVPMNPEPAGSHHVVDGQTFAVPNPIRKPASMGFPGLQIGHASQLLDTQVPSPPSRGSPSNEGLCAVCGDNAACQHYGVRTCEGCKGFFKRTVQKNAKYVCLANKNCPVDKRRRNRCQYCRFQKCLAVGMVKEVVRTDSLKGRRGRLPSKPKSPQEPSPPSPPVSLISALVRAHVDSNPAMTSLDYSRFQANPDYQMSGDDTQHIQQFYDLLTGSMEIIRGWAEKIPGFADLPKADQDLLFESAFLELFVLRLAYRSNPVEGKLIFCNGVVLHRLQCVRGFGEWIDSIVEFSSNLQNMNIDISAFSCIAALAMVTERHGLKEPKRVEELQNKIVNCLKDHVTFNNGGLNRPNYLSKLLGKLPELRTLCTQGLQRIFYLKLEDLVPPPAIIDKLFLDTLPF

Test [19] addresses Glucocorticoid receptor (Homo sapiens) (UniProt P04150). The test is described as follows: ATG_GR_TRANS: Attagene TRANS-FACTORIAL HepG2 Assay for human Glucocorticoid Receptor (GR) (AID 2282978; active means hit-call score of the fitted dose curve at least 0.9, where 1 is the maximum;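 further: activators score as hits since higher reporter transcript over DMSO is fitted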). To be noted: HepG2 Attagene TRANS GR reporter, mRNA transcription. Summed up:
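Exogenous NR-GAL4 fusion activity was assessed through induced GAL4-UAS reporter transcripts in transfected human HepG2 cells, quantified after 24 h by RT-PCR and fluorescent capillary electrophoresis with DMSO as baseline.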

Usually AC50 stands for the concentration giving half of the maximal activity seen.

Results filed as inconclusive are left out. Active and inactive are the calls of the source. How the source made its calls, unless noted: active means hit-call score of the fitted dose curve at least 0.9, where 1 is the maximum; inactive means score below 0.9.

Sequence of Bile acid receptor (Homo sapiens) (Q96RI1 whole entry, looked up, the tested form may be a part): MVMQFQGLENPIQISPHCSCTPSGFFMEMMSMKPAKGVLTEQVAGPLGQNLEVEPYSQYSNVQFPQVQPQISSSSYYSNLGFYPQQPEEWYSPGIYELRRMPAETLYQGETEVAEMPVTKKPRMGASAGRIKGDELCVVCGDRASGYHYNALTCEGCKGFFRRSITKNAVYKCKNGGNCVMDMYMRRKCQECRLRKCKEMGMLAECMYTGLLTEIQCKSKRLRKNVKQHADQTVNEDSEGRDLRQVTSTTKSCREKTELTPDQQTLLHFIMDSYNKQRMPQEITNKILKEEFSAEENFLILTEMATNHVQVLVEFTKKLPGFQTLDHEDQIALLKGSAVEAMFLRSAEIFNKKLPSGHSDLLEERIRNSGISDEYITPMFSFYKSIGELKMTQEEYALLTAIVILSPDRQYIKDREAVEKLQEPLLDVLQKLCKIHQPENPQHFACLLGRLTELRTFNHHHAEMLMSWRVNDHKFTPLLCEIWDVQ
Sequence of Transcriptional activator Myb (Homo sapiens) (P10242 whole entry, looked up): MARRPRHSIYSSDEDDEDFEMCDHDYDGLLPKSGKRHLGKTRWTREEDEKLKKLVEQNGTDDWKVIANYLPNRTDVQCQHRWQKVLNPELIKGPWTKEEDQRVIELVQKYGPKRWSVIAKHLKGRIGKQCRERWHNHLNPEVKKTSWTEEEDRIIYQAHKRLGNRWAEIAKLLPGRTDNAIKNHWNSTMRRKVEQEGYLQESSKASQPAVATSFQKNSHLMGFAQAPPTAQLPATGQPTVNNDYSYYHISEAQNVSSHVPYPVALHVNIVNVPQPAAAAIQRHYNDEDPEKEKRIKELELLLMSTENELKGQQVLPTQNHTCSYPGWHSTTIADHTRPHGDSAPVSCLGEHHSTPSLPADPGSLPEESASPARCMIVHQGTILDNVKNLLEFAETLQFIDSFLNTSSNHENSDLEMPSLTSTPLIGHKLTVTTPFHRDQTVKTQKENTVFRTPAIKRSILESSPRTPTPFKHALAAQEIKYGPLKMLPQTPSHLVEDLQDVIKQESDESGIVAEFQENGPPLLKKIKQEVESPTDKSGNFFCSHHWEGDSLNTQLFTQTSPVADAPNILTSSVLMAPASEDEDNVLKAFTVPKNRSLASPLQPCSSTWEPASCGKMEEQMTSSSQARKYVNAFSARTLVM
Sequence of Oxysterols receptor LXR-alpha (Homo sapiens) (Q13133 whole entry, looked up, the tested form may be a part): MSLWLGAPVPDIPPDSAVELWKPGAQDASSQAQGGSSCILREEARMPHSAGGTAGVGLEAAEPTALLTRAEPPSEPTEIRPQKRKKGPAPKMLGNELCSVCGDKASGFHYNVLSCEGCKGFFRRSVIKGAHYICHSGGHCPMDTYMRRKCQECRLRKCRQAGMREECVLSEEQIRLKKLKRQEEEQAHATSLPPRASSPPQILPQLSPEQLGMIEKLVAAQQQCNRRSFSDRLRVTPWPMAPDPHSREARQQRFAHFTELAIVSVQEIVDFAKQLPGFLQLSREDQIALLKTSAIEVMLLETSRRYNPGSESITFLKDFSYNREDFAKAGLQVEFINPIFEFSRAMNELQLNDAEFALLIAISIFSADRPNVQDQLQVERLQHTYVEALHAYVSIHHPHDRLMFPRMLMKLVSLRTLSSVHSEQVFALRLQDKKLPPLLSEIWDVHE
Sequence of Glucocorticoid receptor (Homo sapiens) (P04150 whole entry, looked up, the tested form may be a part): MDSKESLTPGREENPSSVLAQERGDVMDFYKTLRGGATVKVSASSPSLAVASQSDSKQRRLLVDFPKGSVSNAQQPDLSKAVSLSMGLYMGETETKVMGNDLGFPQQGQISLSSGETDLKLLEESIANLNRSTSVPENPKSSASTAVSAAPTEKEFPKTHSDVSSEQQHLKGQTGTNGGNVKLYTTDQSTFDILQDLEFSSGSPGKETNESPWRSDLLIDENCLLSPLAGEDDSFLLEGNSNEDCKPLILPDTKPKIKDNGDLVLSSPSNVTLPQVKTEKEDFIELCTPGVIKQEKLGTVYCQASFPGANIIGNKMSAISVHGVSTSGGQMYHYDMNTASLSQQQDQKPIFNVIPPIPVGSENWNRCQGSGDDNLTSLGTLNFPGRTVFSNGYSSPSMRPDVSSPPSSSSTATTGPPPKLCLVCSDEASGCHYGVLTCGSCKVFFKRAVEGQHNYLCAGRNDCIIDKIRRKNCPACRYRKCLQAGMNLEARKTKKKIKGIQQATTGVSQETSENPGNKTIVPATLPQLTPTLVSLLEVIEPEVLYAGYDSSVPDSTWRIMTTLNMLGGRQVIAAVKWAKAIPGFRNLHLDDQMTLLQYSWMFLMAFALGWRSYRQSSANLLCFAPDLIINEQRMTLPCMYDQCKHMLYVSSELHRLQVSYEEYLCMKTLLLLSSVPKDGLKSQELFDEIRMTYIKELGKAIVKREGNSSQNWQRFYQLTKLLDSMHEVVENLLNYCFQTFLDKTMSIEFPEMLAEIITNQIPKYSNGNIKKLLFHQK
Sequence of Hepatocyte nuclear factor 4-alpha (Homo sapiens) (P41235 whole entry, looked up, the tested form may be a part): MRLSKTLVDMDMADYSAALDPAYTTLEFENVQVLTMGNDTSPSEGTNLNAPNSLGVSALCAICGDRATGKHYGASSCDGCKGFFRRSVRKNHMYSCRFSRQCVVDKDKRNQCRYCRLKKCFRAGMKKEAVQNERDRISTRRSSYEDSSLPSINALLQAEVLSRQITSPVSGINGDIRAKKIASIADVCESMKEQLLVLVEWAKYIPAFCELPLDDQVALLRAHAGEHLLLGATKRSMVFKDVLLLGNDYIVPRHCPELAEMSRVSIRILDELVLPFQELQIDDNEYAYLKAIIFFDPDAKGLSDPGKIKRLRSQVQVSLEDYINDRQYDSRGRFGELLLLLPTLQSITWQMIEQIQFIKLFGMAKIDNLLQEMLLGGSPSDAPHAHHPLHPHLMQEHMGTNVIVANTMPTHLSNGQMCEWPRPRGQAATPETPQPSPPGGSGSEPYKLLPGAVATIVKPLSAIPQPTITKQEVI

On to `c1ccc(C[n+]2cccc3ccccc32)cc1`, for which the outcome in [1], in test [2], in [3], in test [4], in [5] and in [6] was inactive. Also, the compound was called inactive in test [7], in [8], in [9], in test [10], in [12] and in test [13]. The outcome in [14], in [15], in test [16] and in test [17] was inactive. Also, in [11], the AC50 was 67.9 µM (active).

In the case of `COc1ccc2cc(S(=O)(=O)N[C@H](CC(=O)N[C@H](Cc3ccc(CN4[C@H](C)CCC[C@@H]4C)cc3)C(=O)N(C)C(C)C)c3ccc4c(c3)OCO4)ccc2c1`, the call in test [1], in test [2], in [3], in test [18], in test [6] and in test [7] was inactive. Moreover, the outcome in [8], in test [9] and in [10] was inactive. Further, the AC50 was 11 µM (active) in test [11]; 11 µM (active) in test [12]; 11 µM (active) in test [13]; 5.1 µM (active) in [14]; 19.1 µM (active) in [15]; 16.4 µM (active) in test [16]. Besides, the AC50 in test [17] is 11.3 µM (active).

Consider `COc1cc(C(=O)NC2CCN(C)CC2)ccc1Nc1ncc2c(n1)N(C1CCCC1)CC(F)(F)C(=O)N2C`, for which the call in test [1], in test [2], in test [4], in test [6], in test [7] and in [9] was inactive. Also, the compound was called inactive in [10] and in test [11]. The AC50 in test [12] is 1.07 µM (active); in test [13], 1.94 µM (active); in test [14], 5.9 µM (active); in [15], 22.7 µM (active); in test [16], 19.1 µM (active); in [17], 14.6 µM (active).

Turning to `O=C(O)Cn1c(=O)n(Cc2ccc(Br)cc2F)c(=O)c2ccc(Cl)cc21`, the result in test [19], in test [1], in test [4], in test [18], in test [6] and in test [7] was inactive. The outcome in [8], in [9], in [12], in test [13], in [14] and in [15] was inactive. In addition, the outcome in [16] and in test [17] was inactive. Further, the AC50 was 161 µM (active) in [10] and 26.5 µM (active) in test [11].

In the case of `O=C=NCCCCCCN=C=O`, the compound was called inactive in test [1], in test [2], in test [4], in test [5], in test [6] and in test [7]. Moreover, the outcome in test [9], in test [10], in test [11], in test [12], in test [13] and in test [14] was inactive. Besides, the outcome in test [15], in [16] and in test [17] was inactive.

Take `O=C(O)c1ccccc1-n1cc(C(=O)O)c(=O)c2cc(Nc3c(F)cc(F)cc3Cl)c(Cl)cc21`: the compound was called inactive in test [19], in test [1], in test [2], in test [4], in [5] and in test [6]. The compound was called inactive in [7], in test [8], in test [9], in [10], in test [11] and in [12]. Also, the result in [13], in [14], in test [15], in [16] and in test [17] was inactive.
